Data published in PubChem BioAssay (NCATS).
Results filed as inconclusive are left out. Entries that show only a call come without a potency. Active and inactive are the calls of the source. Calls follow the shape of the full dose curve.

target: Nucleoprotein (Lymphocytic choriomeningitis virus (strain Armstrong)) (UniProt P09992); experiment: qHTS for Inhibitors of the Functional Ribonucleoprotein Complex (vRNP) of Lymphocytic Choriomeningitis Arenaviruses (LCMV): LCMV Primary Screen - GLuc reporter signal (AID 1347086); details: LCMV minigenome vRNP cell assay, Gaussia luciferase reporter; series mostly up to 57.5 µM; also: nearly all actives have a fitted effect of over 70% in size
Sequence (P09992 whole entry, looked up): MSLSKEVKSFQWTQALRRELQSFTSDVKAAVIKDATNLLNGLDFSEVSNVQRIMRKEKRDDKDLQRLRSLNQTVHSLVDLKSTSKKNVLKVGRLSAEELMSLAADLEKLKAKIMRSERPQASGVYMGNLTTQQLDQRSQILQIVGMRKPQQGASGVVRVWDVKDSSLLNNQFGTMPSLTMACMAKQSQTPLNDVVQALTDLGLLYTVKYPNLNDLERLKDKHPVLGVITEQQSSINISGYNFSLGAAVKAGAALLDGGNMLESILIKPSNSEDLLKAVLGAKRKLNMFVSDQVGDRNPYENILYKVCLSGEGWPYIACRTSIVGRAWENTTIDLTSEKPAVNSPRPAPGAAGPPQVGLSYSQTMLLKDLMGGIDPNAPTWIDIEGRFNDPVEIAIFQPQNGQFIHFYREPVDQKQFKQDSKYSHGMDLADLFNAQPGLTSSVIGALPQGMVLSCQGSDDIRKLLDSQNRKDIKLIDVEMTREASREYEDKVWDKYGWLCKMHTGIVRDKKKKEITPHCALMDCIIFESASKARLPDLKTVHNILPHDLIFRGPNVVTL

| Structure (SMILES) | Potency |
| --- | --- |
| CCCCCN(CCCCC)C(=O)C(CCC(=O)O)NC(=O)c1ccc(Cl)c(Cl)c1 (stereo not given) | inactive |
| CCOCC(O)COc1ccc(NC(=O)CC[S+](C)C)cc1 (stereo not given) | inactive |
| Cc1ccc(CCn2c3c(c4cc(Cl)ccc42)CN(C)CC3)cn1 | inactive |
| COc1ccc2nc(NC(=O)Nc3ccccc3)sc2c1 | inactive |
| CN(C)[C@@H]1C(=O)C(C(=O)NCN2CCCC2)=C(O)[C@@]2(O)C(=O)C3=C(O)c4c(O)cccc4[C@@](C)(O)C3C[C@@H]12 (stereo not given in full) | inactive |
| CCN(CC)CCOc1ccc(/C(=C(\Cl)c2ccccc2)c2ccccc2)cc1 | inactive |
| Cc1c(Cn2ccnc2)c2ccccc2n1CCC(=O)O | inactive |
| CC1(C)CO[C@@H](CC(=O)O)CN1 | inactive |
| CN1C(=O)CC(c2ccccc2)C1=O (stereo not given) | inactive |
| C[C@@]12CCC[C@H]1[C@@H]1CC[C@H]3C[C@@H](O)CC[C@]3(C)[C@H]1CC2 | inactive |
| O=C(O)CP(=O)(O)O | inactive |
| CN(C)CC[C@@H](c1ccc(Cl)cc1)c1ccccn1 | inactive |
| Cc1ccc(Cl)c(OCC(O)CNC(C)(C)C)c1 (stereo not given) | inactive |
| CCCCCCCCCCCC[N+](C)(C)Cc1ccccc1 | inactive |
| Oc1cccc2[nH]ccc12 | inactive |
| NC(N)=N/N=C/c1c(Cl)cccc1Cl | inactive |
| CC(C)NC(=O)c1ccc(C=O)cc1 | inactive |
| CCn1c(=O)c2c(nc(C=Cc3ccc(OC)c(OC)c3)n2C)n(CC)c1=O | inactive |
| Oc1ccc(Cl)cc1Sc1cc(Cl)ccc1O | inactive |
| O=c1ccc2ccccc2o1 | inactive |

| Structure (SMILES) | Potency |
| --- | --- |
| CCN(CC)CCOc1ccccc1C(=O)CCc1ccccc1 | inactive |
| Cc1cccc(C)c1NC(=O)C(C)N (stereo not given) | inactive |
| CC(=O)OCC(=O)Nc1cc(C#N)cc(NC(=O)COC(C)=O)c1Cl | inactive |
| CNC(=O)Oc1ccc2c(c1)[C@]1(C)CCN(C)[C@@H]1N2C | inactive |
| Cc1cc(C(C)(C)C)c(O)c(C)c1CC1=NCCN1 | inactive |
| C[C@]12C=CC(=O)C=C1CC[C@H]1[C@@H]3C[C@@H](O)[C@](O)(C(=O)CO)[C@@]3(C)C[C@H](O)[C@@]12F | inactive |
| COc1cc([C@H]2Oc3cc([C@H]4Oc5cc(O)cc(O)c5C(=O)[C@@H]4O)ccc3O[C@@H]2CO)ccc1O | inactive |
| Cl/C(=C\n1cncn1)c1ccc(Cl)cc1Cl | inactive |
| Cc1c(N(C)C)c(=O)n(-c2ccccc2)n1C | inactive |
| CC1=C(C(=O)O)N2C(=O)[C@@H](NC(=O)[C@H](N)C3=CCC=CC3)[C@H]2SC1 | inactive |
| Cc1cc(=O)oc2cc(O)ccc12 | inactive |
| NC(=O)C(=O)N/N=C/c1ccc([N+](=O)[O-])o1 | inactive |
| CC(=O)[C@@]1(O)CC[C@H]2[C@@H]3C[C@H](C)C4=CC(=O)CC[C@]4(C)[C@H]3CC[C@@]21C | inactive |
| CC(=O)NC(Cc1ccccc1)C(=O)O (stereo not given) | inactive |
| CCC(C)(C)c1ccc(CC(C)CN2C[C@@H](C)O[C@@H](C)C2)cc1 (stereo not given in full) | inactive |
| C=C1C(=C/C=C2\CCC[C@]3(C)[C@@H]([C@H](C)/C=C/[C@@H](O)C4CC4)CC[C@@H]23)C[C@@H](O)C[C@@H]1O | inactive |
| Cc1cc(NC(=O)C2=C(O)c3ccccc3S(=O)(=O)N2C)no1 | inactive |
| CCOC(=O)OC(C)OC(=O)[C@@H]1N2C(=O)[C@@H](NC(=O)[C@H](N)c3ccccc3)[C@H]2SC1(C)C (stereo not given in full) | inactive |
| Cc1cccc(CN2CCN(C(c3ccccc3)c3ccc(Cl)cc3)CC2)c1 (stereo not given) | inactive |
| Brc1c(NC2=NCCN2)ccc2nccnc12 | inactive |
